# Experimental data as given in PubChem BioAssay (NCI).
# The panel holds about 83,000 compounds, 20% with a hit somewhere; the sample as a whole holds those more often.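 For each line, cells grew in 96-well plates with the test compound present at a single concentration for 48 hours.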 Values without a mark were called inactive. The source made the active and inactive calls. The calls were made as follows: active = growth percent below 10; inactive = the rest.
# Columns and labels:
# Assay in all cases: NCI-60 one-dose screen, 48 h (100 = growth as untreated, 0 = no growth, -100 = all killed)
# Settings in all cases: 10 µM unless noted
# SR leukemia = system: SR leukemia
# RPMI-8226 leukemia = system: RPMI-8226 leukemia
# OVCAR-8 ovarian = system: OVCAR-8 ovarian
# OVCAR-5 ovarian = system: OVCAR-5 ovarian
# SK-OV-3 ovarian = system: SK-OV-3 ovarian
# IGROV1 ovarian = system: IGROV1 ovarian
# OVCAR-3 ovarian = system: OVCAR-3 ovarian
# HS 578T breast = system: HS 578T breast
# NCI/ADR-RES ovarian = system: NCI/ADR-RES ovarian
# T-47D breast = system: T-47D breast
# BT-549 breast = system: BT-549 breast
# MDA-MB-435 melanoma = system: MDA-MB-435 melanoma
# SW-620 colon = system: SW-620 colon
# MCF7 breast = system: MCF7 breast
# HCT-116 colon = system: HCT-116 colon
# HCC-2998 colon = system: HCC-2998 colon
# KM12 colon = system: KM12 colon
# OVCAR-4 ovarian = system: OVCAR-4 ovarian
SMILES,growth (SR leukemia),growth (RPMI-8226 leukemia),growth (OVCAR-8 ovarian),growth (OVCAR-5 ovarian),growth (SK-OV-3 ovarian),growth (IGROV1 ovarian),growth (OVCAR-3 ovarian),growth (HS 578T breast),growth (NCI/ADR-RES ovarian),growth (T-47D breast),growth (BT-549 breast),growth (MDA-MB-435 melanoma),growth (SW-620 colon),growth (MCF7 breast),growth (HCT-116 colon),growth (HCC-2998 colon),growth (KM12 colon),growth (OVCAR-4 ovarian)
O=C(Cc1ccc(/C=C/C(=O)c2ncc[nH]2)cc1)Nc1ccc(Cl)cc1,0.986% (active),-29.2% (active),-6.61% (active),41.7%,64.3%,27.9%,-4.9% (active),5.07% (active),19.5%,23.2%,29.3%,23.8%,-35.3% (active),13%,-47.5% (active),79.4%,-39% (active),
Cc1cccc(NC(=O)Nc2ccc(-c3ccc4c(c3)NC(=O)/C4=C\c3ccc[nH]3)cc2)c1,23.6%,91.4%,105%,96.3%,90.5%,78%,103%,,,39.1%,102%,78.8%,73%,15.3%,72.7%,99%,19.4%,73.4%
O=C(O)c1ccc(-c2nn(-c3ccc(C(F)(F)F)cc3)cc2CNc2ccc(Oc3ccccc3)cc2)cc1,60.7%,46.5%,69%,103%,135%,89%,92.5%,,81.9%,65%,90.6%,87.5%,93.9%,70.3%,60.8%,115%,59.5%,90.3%
C=CCN1C(=O)/C(=C/C(=O)OC)S/C1=N\NC(=O)c1cc2ccc1/C=C\c1ccc(cc1)/C=C\2,1.79% (active),-9.36% (active),88.2%,96.1%,140%,89.2%,86.4%,93.6%,89.5%,62.8%,61.7%,100%,44.5%,51.5%,54%,108%,81.6%,
COc1cccc(-c2cc(C(=O)Nc3ccc(/C=C/c4ccc(OC5CCN(C)CC5)cc4)cc3)ccc2OC)c1,-44.4% (active),-32.7% (active),-38.8% (active),25.2%,109%,-56.3% (active),-82.9% (active),,-11.2% (active),53%,,-77.4% (active),,-34.9% (active),-93.4% (active),74.9%,-72.8% (active),-56.5% (active)
NCCCCCCNc1cc(-c2cccc(OC(F)(F)F)c2)nc2ccc(N3CCCC3)cc12,-24.7% (active),-37.8% (active),2.63% (active),12.6%,93.6%,-55.6% (active),-82.4% (active),-54% (active),5.01% (active),-15.4% (active),55.7%,-99.8% (active),-86.3% (active),-72.6% (active),-63.3% (active),-66.5% (active),-82.7% (active),
O=C(C1CCC1)N1N=C(c2ccc(-n3ccc(C(F)(F)F)n3)cc2)CC1c1ccc[nH]1 (stereo unspecified),81.9%,63.2%,95.4%,94.8%,133%,99.6%,107%,101%,95.5%,78%,119%,99.7%,103%,91.9%,94.4%,113%,,
Oc1ccc(OCCOc2ccc(O)cc2)cc1,45.7%,66.9%,42.4%,69.4%,95.1%,71.4%,70.2%,109%,24.3%,72.5%,54.7%,47.2%,50.2%,55.7%,55.9%,47.1%,29.2%,
O=[N+]([O-])CC(c1ccccc1F)c1c[nH]c2ccccc12 (stereo unspecified),30.2%,76%,78%,96%,119%,68.6%,77.9%,77.2%,48.2%,59.4%,73.8%,3.66% (active),39%,54.3%,65.2%,80.6%,59.5%,
O=C(c1nc2ccccc2[nH]1)C1C(c2ccc(Br)cc2)C2CC3CCCC[C@H]3N2[C@@]12C(=O)Nc1cc(Cl)ccc12 (stereo partly specified),31.3%,17%,58.5%,46.8%,67.6%,28.8%,34.3%,66.8%,46.7%,29.1%,71.6%,23.7%,31.2%,16%,21.1%,39.7%,37.9%,
O=C(CCN1CCCC1)Nc1ccc2c(Nc3ccc(F)cc3)c3ccccc3nc2c1,-20.9% (active),-37.1% (active),4.18% (active),12.9%,38.4%,0.357% (active),-31.5% (active),25.2%,33.8%,7.84% (active),51.2%,-94.9% (active),-25% (active),-19.9% (active),-54.2% (active),-80.3% (active),0.928% (active),
O=C(/C(=C\c1ccc([N+](=O)[O-])cc1)S(=O)Cc1ccc(Cl)cc1)c1ccc(Cl)cc1 (stereo unspecified),15%,1.3% (active),73.6%,73.6%,105%,62.7%,73.7%,,71.7%,51.6%,94.6%,82.6%,,49%,4.9% (active),80.4%,73.8%,81.1%
CNC(=O)c1cc(Cn2nc(C)c(NC(=O)Nc3ccc(Cl)c(C(F)(F)F)c3)c2C)ccn1,91.9%,94.9%,97%,99.7%,95.2%,109%,109%,,98.8%,85%,,100%,111%,93.8%,86.7%,105%,106%,87.1%
CCOC(=O)/C(C#N)=C1/NNC(=Nc2cccnc2)S1,118%,107%,92.2%,102%,85.7%,111%,101%,96.7%,105%,88.7%,103%,99.2%,94.9%,106%,91.9%,113%,102%,
CN1CCN(c2ccc(NC3=C(Cl)C(=O)c4ncccc4C3=O)cc2C(F)(F)F)CC1,9.03% (active),-4.52% (active),30.4%,100%,84.9%,-37.6% (active),-82.9% (active),,,-19.7% (active),,-62.5% (active),-53% (active),-49.1% (active),-57.3% (active),105%,105%,-96.8% (active)
COc1cc(/C=C\c2cc(/C=C\c3ccc(O)c(OC)c3)n(C(=O)COc3ccccc3)n2)ccc1O,,-3.54% (active),3.26% (active),22.1%,-28.6% (active),8.43% (active),-4.46% (active),22.5%,20.4%,12.4%,-3.68% (active),8.84% (active),7.35% (active),1.3% (active),3.68% (active),34.8%,8.96% (active),25.6%
O=c1c2c(c(=O)n1O)c1c3ccc[nH]c3nc1c1nc3[nH]cccc3c12,,93.9%,67.1%,103%,89.2%,63%,98.3%,83.3%,89.6%,60.7%,80.9%,96.3%,62.4%,73.5%,72.7%,84.9%,97.1%,78.7%
